The source made the active and inactive calls.

For test [1], the system named is PRMT1 (protein arginine N-methyltransferase 1). Nature of the test: PRMT1 binders on small-molecule microarrays, primary screen, biochemical, small-molecule microarray, 635 nm fluorescence (AID 1088).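 Also: binding of Prmt1 protein to compounds spotted on small-molecule microarray slides.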 The conditions noted are these: small-molecule microarray binding, higher = more signal.
The nature of test [2]: yeast growth modulation, basal conditions, primary screen, YJM789 clinical isolate, OD600, 24 h (AID 1089).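 Also: growth of clinical yeast isolate S. cerevisiae YJM 789 seeded 1000 cells per well; test concentration not given here.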 The conditions noted are these: S. cerevisiae YJM789 growth, higher = more signal, called active from +8 up or from −8 down.
Test [3] is described as follows: fission yeast growth modulation, primary screen, strain 972, OD600, 24 h, no modulator (AID 1090).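 Also: basal condition with compound alone and no growth modifier present; test concentration not given here.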 The conditions noted are these: S. pombe 972 growth, higher = more signal, called active from +8 up or from −8 down.
Test [4] can be described thus: S. cerevisiae growth modulation with rapamycin, primary screen, strain BY4716, OD600, 96 h (AID 1091). Also: test concentration not given here. The conditions noted are these: higher = more signal, called active from +8 up or from −8 down.
Test [5] concerns the target Torsin-1A-interacting protein 2 (Homo sapiens) (UniProt Q8NFQ8). The experiment in a line: LULL1 binders on small-molecule microarray, primary screen, cell lysate, human LULL1 lysate, 635/667 nm fluorescence (AID 1092).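 Also: probe is lysate of COS7 cells overexpressing human LULL1; score merges per-feature 667 nm fluorescence with signal-to-noise.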 The conditions noted are these: hLULL1 lysate binding, 635 nm fluorescence, higher = more signal.
The nature of test [6]: E. coli growth modulation, two-sided OD650, primary screen, E. coli filamentation project, strain DRC41, 24 h (AID 1093).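 Also: MC1000 strain lacking acrAB efflux and sulA so SOS filamentation is blocked; test concentration not given here.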 The conditions noted are these: OD650, 24 h, higher = more signal, called active from +8 up or from −8 down.
Test [7] can be described thus: small-molecule microarray binders of probe aLefty2, primary screen, biochemical, biotinylated probe, 635/667 nm fluorescence (AID 1094).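 Also: score merges spot fluorescence near 667 nm with spot signal-to-noise ratio.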 The conditions noted are these: higher = more signal.
Test [8] concerns Noggin (protein binding on small-molecule microarray). The experiment in a line: Noggin binders on small-molecule microarray, primary screen, biochemical, 635/667 nm fluorescence (AID 1095).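 Also: score merges 667 nm feature fluorescence with signal to noise over triplicate slides.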 The conditions noted are these: 635 nm fluorescence, higher = more signal.
In test [9] the target is Neurogenic locus notch homolog protein 3 (Homo sapiens) (UniProt Q9UM47). Nature of the test: NOTCH3 binders on small-molecule microarray, primary screen, biochemical, 635/667 nm fluorescence (AID 1096). The conditions noted are these: NOTCH3 binding, 635 nm fluorescence, higher = more signal.
The nature of test [10]: small-molecule microarray binders of probe aEGFR, primary screen, biochemical, biotinylated probe, 635/667 nm fluorescence (AID 1097).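 Also: probe is a biotinylated anti-EGFR antibody binding compounds printed on slides; score combines fluorescence near 667 nm and signal to noise of each spot.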 The conditions noted are these: higher = more signal.

Sequence of Torsin-1A-interacting protein 2 (Homo sapiens) (Q8NFQ8 whole entry, looked up): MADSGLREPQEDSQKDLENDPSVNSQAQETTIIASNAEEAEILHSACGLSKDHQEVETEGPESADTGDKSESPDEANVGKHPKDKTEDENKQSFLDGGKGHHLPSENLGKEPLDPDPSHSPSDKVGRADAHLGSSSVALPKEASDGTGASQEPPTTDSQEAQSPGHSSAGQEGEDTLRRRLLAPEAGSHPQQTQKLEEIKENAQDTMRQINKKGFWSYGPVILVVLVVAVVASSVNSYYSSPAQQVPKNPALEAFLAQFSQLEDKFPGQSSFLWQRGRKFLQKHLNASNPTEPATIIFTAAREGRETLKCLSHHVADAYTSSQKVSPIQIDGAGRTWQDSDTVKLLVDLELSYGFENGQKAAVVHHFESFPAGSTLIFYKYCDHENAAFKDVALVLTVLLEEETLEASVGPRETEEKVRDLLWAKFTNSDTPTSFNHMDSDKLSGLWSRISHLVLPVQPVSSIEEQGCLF
Sequence of Neurogenic locus notch homolog protein 3 (Homo sapiens) (Q9UM47 whole entry, looked up): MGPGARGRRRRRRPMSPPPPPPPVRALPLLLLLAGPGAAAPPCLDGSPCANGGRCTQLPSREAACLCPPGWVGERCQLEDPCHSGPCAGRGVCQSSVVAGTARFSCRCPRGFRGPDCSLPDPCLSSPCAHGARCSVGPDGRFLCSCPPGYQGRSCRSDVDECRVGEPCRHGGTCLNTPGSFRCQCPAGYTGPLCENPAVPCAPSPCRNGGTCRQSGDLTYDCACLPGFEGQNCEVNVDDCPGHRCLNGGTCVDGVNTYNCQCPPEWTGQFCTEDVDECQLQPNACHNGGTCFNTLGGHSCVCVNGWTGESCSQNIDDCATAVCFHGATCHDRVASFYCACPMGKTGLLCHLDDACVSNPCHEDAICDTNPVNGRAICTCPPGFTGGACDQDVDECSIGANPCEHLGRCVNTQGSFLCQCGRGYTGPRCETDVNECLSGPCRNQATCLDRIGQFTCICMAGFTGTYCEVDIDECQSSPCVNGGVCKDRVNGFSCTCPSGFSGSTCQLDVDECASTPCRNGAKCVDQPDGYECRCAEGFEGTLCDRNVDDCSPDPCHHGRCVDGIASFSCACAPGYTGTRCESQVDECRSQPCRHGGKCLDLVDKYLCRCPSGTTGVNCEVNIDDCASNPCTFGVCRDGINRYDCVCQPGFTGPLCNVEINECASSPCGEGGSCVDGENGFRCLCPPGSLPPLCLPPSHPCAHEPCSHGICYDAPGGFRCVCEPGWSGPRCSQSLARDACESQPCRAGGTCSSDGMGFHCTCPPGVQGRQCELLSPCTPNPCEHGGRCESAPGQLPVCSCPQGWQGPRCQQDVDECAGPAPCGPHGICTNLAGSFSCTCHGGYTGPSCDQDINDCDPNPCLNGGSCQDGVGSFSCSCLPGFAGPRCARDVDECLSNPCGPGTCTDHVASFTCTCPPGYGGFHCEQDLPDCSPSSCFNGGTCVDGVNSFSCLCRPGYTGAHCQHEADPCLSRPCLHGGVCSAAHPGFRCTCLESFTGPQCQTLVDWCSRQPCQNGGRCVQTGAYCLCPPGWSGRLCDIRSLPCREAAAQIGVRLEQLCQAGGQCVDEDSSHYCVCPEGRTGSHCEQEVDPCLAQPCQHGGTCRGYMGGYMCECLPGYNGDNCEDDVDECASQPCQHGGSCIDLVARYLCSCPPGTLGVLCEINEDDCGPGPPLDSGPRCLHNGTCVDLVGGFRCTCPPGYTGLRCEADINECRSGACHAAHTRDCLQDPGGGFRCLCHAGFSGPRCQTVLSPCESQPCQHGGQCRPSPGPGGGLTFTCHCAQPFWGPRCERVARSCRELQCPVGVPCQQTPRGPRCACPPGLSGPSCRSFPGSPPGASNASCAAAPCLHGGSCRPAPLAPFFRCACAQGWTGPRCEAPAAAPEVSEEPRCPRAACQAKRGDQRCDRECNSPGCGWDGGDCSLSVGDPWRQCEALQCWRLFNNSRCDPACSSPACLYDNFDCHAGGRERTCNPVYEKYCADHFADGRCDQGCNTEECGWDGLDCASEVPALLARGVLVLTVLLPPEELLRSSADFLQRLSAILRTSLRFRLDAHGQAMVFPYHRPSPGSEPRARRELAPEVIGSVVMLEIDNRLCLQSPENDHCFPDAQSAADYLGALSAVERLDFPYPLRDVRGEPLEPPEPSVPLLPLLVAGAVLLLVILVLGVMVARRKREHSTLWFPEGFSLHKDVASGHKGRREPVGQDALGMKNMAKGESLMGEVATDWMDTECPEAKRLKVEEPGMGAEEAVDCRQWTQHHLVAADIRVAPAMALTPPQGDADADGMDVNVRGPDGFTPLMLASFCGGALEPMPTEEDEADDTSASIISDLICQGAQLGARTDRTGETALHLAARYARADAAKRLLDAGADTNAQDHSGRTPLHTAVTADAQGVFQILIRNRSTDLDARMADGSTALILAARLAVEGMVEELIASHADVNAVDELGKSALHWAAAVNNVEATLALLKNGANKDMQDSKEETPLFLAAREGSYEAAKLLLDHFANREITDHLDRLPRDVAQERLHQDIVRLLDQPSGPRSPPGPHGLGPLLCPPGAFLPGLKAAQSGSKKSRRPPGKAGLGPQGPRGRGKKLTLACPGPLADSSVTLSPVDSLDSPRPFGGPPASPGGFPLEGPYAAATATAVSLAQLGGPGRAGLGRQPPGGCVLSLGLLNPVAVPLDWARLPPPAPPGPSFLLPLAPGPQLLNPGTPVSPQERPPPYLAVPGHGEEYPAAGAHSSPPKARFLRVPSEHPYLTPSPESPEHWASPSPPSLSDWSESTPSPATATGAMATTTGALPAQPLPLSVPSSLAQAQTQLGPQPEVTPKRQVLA

Turning to `COCCOC(=O)N1C(=O)[C@@]2(c3ccccc31)[C@H](c1ccccc1OCCO)N1[C@H](c3ccccc3)[C@H](c3ccccc3)OC(=O)[C@H]1[C@@H]2C(=O)N1CCCCCCC1`, the composite z-score in [1] turned out to be 1.54; in test [5] it was 4.47; in [7], 1.97; in test [8], 1.78; in test [9], 1; in test [10], 1.48. For the same molecule, the z-score was 1.3 (inactive) in test [2], 1.35 (inactive) in [3], 5.52 (inactive) in test [4] and -0.489 (inactive) in test [6].

Consider `C=C(/C(=C/C[C@@H](OC(=O)c1ccncc1)c1cccc(OCCO)c1)c1cnc2ccccc2c1)C(C)C`, for which the composite z-score in [1] was 1.55; in test [5] it was 2.03; in [7], -0.0042; in test [8] it was 1.27; in test [9], 1.02; in test [10], 0.074. Further, the z-score in test [2] is -2.06 (inactive); in test [3], -1.77 (inactive); in test [4] it was 1.29 (inactive); in [6] it was 0.915 (inactive).

Regarding `CC(=O)n1cc(C(O)C2C=CC3C(=O)N(c4ccccc4)C(=O)C3N2Nc2ccc(C(C)C)cc2)c2ccccc21` (stereo not given), the composite z-score was 1.22 in [1]; 3.27 in [5]; 0.353 in test [7]; -0.706 in test [8]; 1.04 in [9]; 0.0786 in test [10]. Moreover, the z-score in [2] is -0.314 (inactive); in test [3], 0.713 (inactive); in test [4], 0.0496 (inactive); in test [6], -0.811 (inactive).

In the case of `[N-]=[N+]=NCc1ccccc1[C@@H]1OC(c2ccc(OCCCO)cc2)=N[C@]1(Cc1ccccc1N=[N+]=[N-])C(=O)NCCN1CCOCC1`, the composite z-score in [1] amounted to 1.55; in test [5], 3.26; in [7], 0.0814; in [8] it was 1.6; in test [9] it was 1.05; in [10] it was 0.0809. In addition, the z-score in test [2] was -0.563 (inactive); in test [3], -4.92 (inactive); in test [4], -0.889 (inactive); in test [6], 0.118 (inactive).

For `CCOC(=O)C[C@H]1[C@H](OC(=O)c2ccccc2-c2ccccc2)[C@@H](NC(=O)c2ccc3ccccc3n2)c2cc(OCCCO)ccc2N1C(=O)c1ccccc1`, the composite z-score in test [1] is 1.01; in [5], 1.46; in [7], -0.149; in test [8] it was 0.54; in test [9] it was 0.797; in test [10] it was -0.0084. For the same molecule, the z-score in test [2] is 1.2 (inactive); in test [3] it was 0.364 (inactive); in test [4], 1.61 (inactive); in test [6], -0.943 (inactive).

Turning to `C=C(COC)C(=O)CC[C@H](OC(C)=O)c1ccc(OCCO)cc1`, the composite z-score in test [1] is 1.44; in test [5], -0.451; in test [7] it was -0.211; in test [8], 1.93; in [9], 0.711; in [10], -0.0387. For the same molecule, the z-score is 0.389 (inactive) in test [2], -2.5 (inactive) in [3], -1.06 (inactive) in test [4] and 1.39 (inactive) in test [6].

Regarding `CCCNC(=O)[C@@]1(Sc2ccc(C)cc2)CC(=O)N(C2CCCCC2)[C@@H]1c1ccc(CO)cc1I`, the composite z-score is 1.56 in test [1]; 2.44 in test [5]; -0.273 in [7]; -0.447 in [8]; 0.298 in test [9]; -0.0643 in [10]. In addition, the z-score in [2] was -1.2 (inactive); in test [3], 0.554 (inactive); in [4] it was -0.133 (inactive); in test [6] it was 0.19 (inactive).

For the molecule `C=C(COC)/C(=C/C[C@@H](OC(C)=O)c1ccc(CO)o1)c1cc(C(=O)OC)ccc1OC`, the composite z-score in test [1] is 1.02; in test [5] it was 1.81; in test [7] it was -0.166; in test [8], 1.07; in test [9], 0.711; in test [10], -0.0828. Further, the z-score in test [2] was 0.932 (inactive); in test [3] it was 0.369 (inactive); in test [4], 0.264 (inactive); in test [6], 0.0184 (inactive).

With `NC(=O)NCC#Cc1ccc2c(c1)[C@]1(C(=O)N2)[C@H](C(=O)N2CCN(c3ncccn3)CC2)[C@H]2C(=O)O[C@H](c3ccccc3)[C@H](c3ccccc3)N2[C@@H]1c1ccc(OCCO)cc1`, the composite z-score is 1.18 in [1]; 1.89 in test [5]; -0.0321 in [7]; 0.513 in [8]; 1.13 in test [9]; -0.0271 in test [10]. Moreover, the z-score was 2.47 (inactive) in [2], 2.31 (inactive) in [3], 5.27 (inactive) in [4] and 1.37 (inactive) in test [6].

As to `CN(C)CCCC[C@@H]1NC(=O)[C@@H]2C[C@H](C(=O)O)[C@H](c3cccc(OCCO)c3)N2C1=O`, the composite z-score was 0.212 in test [1]; 1.31 in test [5]; -0.036 in [7]; -0.0355 in test [8]; -0.0905 in [9]; -0.203 in test [10]. In addition, the z-score in test [2] is 0.15 (inactive); in test [3] it was -0.595 (inactive); in [4] it was -0.273 (inactive); in [6] it was 0.802 (inactive).

In the case of `CC(C)N1CC=CC23O[C@@H]4/C=C\CCCOC(=O)C4[C@H]2C(=O)N(CCCCCCO)[C@@H]3C1=O` (stereo not given in full), the composite z-score in [1] is 0.529; in test [5], 3.18; in test [7], -0.121; in [8], -1.26; in test [9], -0.112; in test [10], -0.152. The z-score is 0.226 (inactive) in test [2], -2.03 (inactive) in test [3], -0.331 (inactive) in test [4] and 2 (inactive) in [6].

As for `COCC(=C=CC[C@@H](O)c1cccc(OCCO)c1)CCO`, the composite z-score was 0.783 in test [1]; 0.939 in test [5]; -0.171 in test [7]; 0.225 in [8]; 0.669 in [9]; 0.102 in test [10]. Also, the z-score in test [2] was 0.0995 (inactive); in test [3], 0.114 (inactive); in test [4], -0.0032 (inactive); in test [6], 0.0464 (inactive).

On to `COc1ccc([Si](C)(C)[C@@H]2[C@@H](CC(=O)N3Cc4ccccc4C[C@H]3CO)O[C@]3(C(=O)N(Cc4ccc(N5CCC5=O)cc4)c4ccccc43)[C@H]2C)cc1`, for which the composite z-score was 1.55 in [1]; 2.77 in test [5]; -0.0945 in test [7]; 1.32 in test [8]; 1.14 in [9]; -0.0954 in [10]. The z-score in test [2] is 0.68 (inactive); in [3], 1.02 (inactive); in [4], 3.23 (inactive); in test [6], 0.409 (inactive).

The values are drawn from PubChem BioAssay.
